Measured values from PubChem BioAssay (NCATS).
Records with an inconclusive call do not appear. Activity calls are given as the source filed them. Unless noted, calls come from the whole dose curve; as a rule, active = well fitted curve in the direction sought with a large enough effect; inconclusive = small, poorly fitted or top-dose-only effect, or another doubt; inactive = no such curve, though single readings can be large; an effect the other way counts as inactive or inconclusive.

Columns and labels:
[1] = qHTS assay for small molecule antagonists of peroxisome proliferator-activated receptor delta signaling (AID 588535; active = well fitted inhibition curve with a large enough effect in the signal ratio, with a control signal flat, not every such curve was filed as active; the % refers to the signal ratio;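 for max response: cells co-treated with a PPAR-delta agonist as stimulator during compound exposure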); details: HEK293T PPARd-UAS-bla, beta-lactamase FRET ratio, 18 h; 460 nm channel
Summary of the method: (§1)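 Inhibition of PPAR-delta response element-driven beta-lactamase expression is measured in HEK293T cells exposed to a compound titration series for 18 hrs at 37 C. Half-maximal inhibition comes from Hill equation fitting.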

[2] = target: Peroxisome proliferator-activated receptor delta (Homo sapiens) (UniProt Q03181); assay: as above
Summary of the method: as §1

[3] = target: Vitamin D3 receptor (Homo sapiens) (UniProt P11473); assay: qHTS assay for small molecule antagonists of vitamin D receptor signaling (AID 588541; calls by dose curve;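 note: receptor activated by calcitriol during compound treatment; series mostly up to about 77 µM; % is set by controls: 0 for no effect and ±100 for the full control effect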)
Summary of the method: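 VDR-UAS-bla HEK293T cells (2000/well, 2% charcoal-stripped FBS) were treated with titrated compounds plus 1-alpha,25-dihydroxyvitamin D3 (50 nM or 3 nM final) for 16 h at 37 C. CCF4 beta-lactamase fluorescence was read; Hill fits gave IC50.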

[4] = target: Vitamin D3 receptor (Homo sapiens) (UniProt P11473); assay: qHTS assay for small molecule agonists of vitamin D receptor signaling (AID 588543; calls by dose curve;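 note: 0% = DMSO basal and 100% = reference agonist control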)
Summary of the method: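 Reporter cells (HEK293T, VDR-UAS-bla) were seeded in medium with 2% charcoal-stripped serum and incubated 5 h, then compounds in concentration series were added for 16 h at 37 °C. Stimulation was scaled between DMSO basal and 50 nM 1α,25-dihydroxyvitamin D3.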

[5] = qHTS assay for small molecule agonists of retinoid X receptor alpha signaling (AID 588544); details: HEK293T RXRa-UAS-bla, beta-lactamase reporter, 18 h; 530 nm emission
[6] = target: Thyroid hormone receptor beta (Homo sapiens) (UniProt P10828); assay: qHTS assay for small molecule agonists of thyroid hormone receptor beta signaling (AID 588545; calls by dose curve)
Summary of the method: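 HEK 293 TR-UAS-bla; agonist mode; 18 hrs, 37 C; CCF4, ex 405/em 460 and 530 nm; norm. T3 10 nM = 100%, DMSO = 0%; Hill fit → EC50, efficacy.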

[7] = qHTS assay for small molecule antagonists of retinoid X receptor alpha signaling (AID 588546; active = well fitted inhibition curve with a large enough effect in the signal ratio, with a control signal flat, not every such curve was filed as active; the % refers to the signal ratio;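 note: cells stimulated with 9-cis-retinoic acid as agonist; % is set by controls: 0 for no effect and ±100 for the full control effect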); details: HEK293T RXRa-UAS-bla, beta-lactamase ratio, antagonist mode; measured here: W530 green channel, cytotoxicity proxy
Summary of the method: (§2)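 Beta-lactamase reporter inhibition, read as CCF4 fluorescence ratio (ex 405, em 460/530 nm) after 2 h at RT. HEK293T UAS-bla cells, 2500/well, were stimulated with 9-cis-RA at 500 or 100 nM final alongside test compound for 18 h at 37 C.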

[8] = target: Retinoic acid receptor RXR-alpha (Homo sapiens) (UniProt P19793); assay: as above; details: HEK293T RXRa-UAS-bla, beta-lactamase ratio, antagonist mode
Summary of the method: as §2

[9] = target: Thyroid hormone receptor beta (Homo sapiens) (UniProt P10828); assay: qHTS assay for small molecule antagonists of thyroid hormone receptor beta signaling (AID 588547; active = well fitted inhibition curve with a large enough effect in the signal ratio, with a control signal flat, not every such curve was filed as active; the % refers to the signal ratio;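 note: cells stimulated with 0.4 nM T3 agonist during compound exposure; series mostly up to about 77 µM; % is set by controls: 0 for no effect and ±100 for the full control effect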); details: TR-UAS-bla HEK293, beta-lactamase ratio, antagonist mode, 18 h
Summary of the method: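 TR-UAS-bla GripTite HEK293 cells in 2% charcoal/dextran FBS medium were preincubated 4 h at 37 C, given compound (0.59 nM to 92 uM) plus 0.4 nM T3 (final) for 18 h, then CCF4 for 2 h at RT; Hill fit gave IC50.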

[10] = qHTS assay for small molecule activators of the p53 signaling pathway (AID 651743; active = well fitted activation curve with a large enough effect in the signal ratio, not every such curve was filed as active; the % refers to the signal ratio; note: series mostly up to about 92 µM; % of control where 0% means no effect); details: HCT-116 p53RE-bla, beta-lactamase FRET ratio, 16 h; activation: stronger effect = higher value
Summary of the method: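 Agonist-mode quantitative HTS in HCT-116 cells carrying a p53-response-element beta-lactamase reporter; 16 h compound treatment at 37 C, then FRET substrate loading for 2 h at room temperature and fluorescence read.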

[11] = qHTS assay for small molecule activators of the nuclear factor-kappa B (NF-kB) signaling pathway (AID 651749; active = well fitted activation curve with a large enough effect in the signal ratio; the % refers to the signal ratio; note: series mostly up to about 77 µM; % of control where 0% means no effect); details: NF-kB-bla ME-180 cells, beta-lactamase FRET ratio, 16 h; stronger effect = higher value
Summary of the method: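 Human ME-180 cervical cells with an NF-kB-bla construct; compounds added via 23 nL pin transfer, DMSO as vehicle; incubation 16 hr. Reporter activity measured by FRET disruption.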

[12] = qHTS assay for environmental chemicals that activate the Aryl hydrocarbon Receptor (AhR) signaling pathway (AID 651777); details: 1A2-DRE human hepatoma cells, luciferase, 24 h; activation: stronger effect = higher value; note: % of control where 0% means no effect; nearly all actives have a fitted effect of over 15% in size
Summary of the method: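 Reporter gene assay: hepatoma cells with DRE/CYP1A2-luciferase, 24 hr compound incubation at 37 C, 5% CO2, luminescence after One-Glo (30 min, RT).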

[13] = target: Peroxisome proliferator-activated receptor alpha (Homo sapiens) (UniProt Q07869); assay: qHTS assay for small molecule agonists of the peroxisome proliferator-activated receptor alpha (PPARalpha) signaling pathway (AID 651778); details: PathHunter PPARalpha complementation, chemiluminescence, 6 h; max response: stronger effect = higher value; note: % of control where 0% means no effect
Summary of the method: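 Cells plated at 2,000/well and held overnight at 37 C, 5% CO2, then compound added by pin tool for 6 hr; after PathHunter detection reagent and 60 min at room temperature, chemiluminescence from enzyme complementation was read.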

[14] = qHTS assay for small molecule agonists of the antioxidant response element (ARE) signaling pathway measured by Nrf2-dependant transcriptional activity (AID 720636; active = well fitted curve in the direction sought with a large enough effect in the repeat runs; an effect the other way counts as inactive or inconclusive;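 note: HepG2 cells with an ARE-driven luciferase reporter; % of control where 0% means no effect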)
Summary of the method: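 Nrf2-dependent transcription is measured in ARE-luc HepG2 cells: compound is applied for 16 hr at 37 C after a 6 hr attachment period, and luciferase activity is quantified by luminescence using ONE-Glo.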

[15] = qHTS assay for small molecule agonists of the antioxidant response element (ARE) signaling pathway measured by Nrf2-dependant transcriptional activity - cell viability counter screen (AID 720653; active = well fitted curve in the direction sought with a large enough effect in the repeat runs; an effect the other way counts as inactive or inconclusive; note: % is set by controls: 0 for no effect and ±100 for the full control effect); details: ARE-bla HepG2 viability, CellTiter-Glo ATP luminescence, 16 h; max response: stronger effect = lower value
Summary of the method: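 ARE-bla HepG2 cells (2,000/well) rested 5 hrs at 37C/5% CO2, then exposed to compounds in DMSO for 16 hrs. Viability was read in the same wells as intracellular ATP by luminescence, 30 min at room temperature after reagent addition.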

[16] = qHTS assay for cell viability of HEK293 cells (AID 743288); details: ATP luminescence (CellTiter-Glo), 18 h; max response: stronger effect = lower value; note: % is set by controls: 0 for no effect and ±100 for the full control effect; nearly all actives have a fitted effect of over 50% in size
Summary of the method: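 Viable-cell counts were inferred from luciferase-based ATP content in HEK293 cells seeded at 2,000/well, pre-incubated ≥5 h, then dosed with DMSO-solubilised compounds for 18 h at 37 C.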

[17] = qHTS assay for cell viability of the p53RE-bla HCT-116 cell line (AID 743292); note: % is set by controls: 0 for no effect and ±100 for the full control effect; nearly all actives have a fitted effect of over 55% in size
Summary of the method: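 ATP-based luminescence, 16 h compound exposure at 37 C, p53RE-bla HCT-116 cells at 4,000/well.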

[18] = NCATS anti-infectives library activity on HEK293 viability as a counter-qHTS vs the C. elegans viability qHTS (AID 1745854); note: % is set by controls: 0 for no effect and ±100 for the full control effect
Summary of the method: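 Cytotoxicity counter-screen to a worm viability qHTS: CellTiter-Glo luminescence read 10 min after reagent addition. Compounds (final up to 41.7 uM, a 1:5 dilution series) incubated 24 hr at 37C with 1,500 HEK293 cells per well; digitonin control.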

[19] = target: Glutathione peroxidase 1 (Homo sapiens) (UniProt P07203); assay: Primary qHTS Assay for Inhibitors of Recombinant Selenoprotein Glutathione Peroxidase 1 (GPX1) (AID 1845191); note: nearly all actives have a fitted effect of over 65% in size
Summary of the method: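 GPX1 10 nM, GR 100 nM, GSH 1 mM, NADPH 0.5 mM, CHP 0.5 mM (final). 30-min cpd preincubation, RT. Ex340/Em450 read t=0, t=15 min.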

[20] = target: Phospholipid hydroperoxide glutathione peroxidase GPX4 (Homo sapiens) (UniProt P36969); assay: Primary qHTS Assay for Inhibitors of Recombinant Selenoprotein Glutathione Peroxidase 4 (GPX4) (AID 1845192); note: nearly all actives have a fitted effect of over 65% in size
Summary of the method: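 qHTS, GR-coupled: GPX4 200 nM + cpd 30 min RT → GSH 1 mM, NADPH 0.5 mM, GR 100 nM → CHP 0.5 mM start; fluor 340/450 at t0 and t15 min; no-enzyme wells as control.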

[21] = target: Nuclear receptor subfamily 1 group I member 2 (Rattus norvegicus) (UniProt Q9R1A7); assay: qHTS assay for small molecule activators of the rat pregnane X receptor (rPXR) signaling pathway (AID 651751; call rule not given here; note: 0% is about no effect); details: rPXR reporter cells, luciferase (One-Glo), 24 h
[22] = qHTS assay for small molecule activators of the human pregnane X receptor (PXR) signaling pathway (AID 720659; call rule not given here; note: 0% is about no effect)

Glutathione peroxidase 1 (Homo sapiens), sequence (P07203 whole entry, looked up): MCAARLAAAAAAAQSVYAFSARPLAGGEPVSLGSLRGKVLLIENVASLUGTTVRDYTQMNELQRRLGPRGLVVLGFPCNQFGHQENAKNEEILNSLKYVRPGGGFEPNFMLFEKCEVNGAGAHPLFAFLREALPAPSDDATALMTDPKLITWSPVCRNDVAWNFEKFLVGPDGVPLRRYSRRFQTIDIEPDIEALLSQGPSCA
Thyroid hormone receptor beta (Homo sapiens), sequence (P10828 whole entry, looked up): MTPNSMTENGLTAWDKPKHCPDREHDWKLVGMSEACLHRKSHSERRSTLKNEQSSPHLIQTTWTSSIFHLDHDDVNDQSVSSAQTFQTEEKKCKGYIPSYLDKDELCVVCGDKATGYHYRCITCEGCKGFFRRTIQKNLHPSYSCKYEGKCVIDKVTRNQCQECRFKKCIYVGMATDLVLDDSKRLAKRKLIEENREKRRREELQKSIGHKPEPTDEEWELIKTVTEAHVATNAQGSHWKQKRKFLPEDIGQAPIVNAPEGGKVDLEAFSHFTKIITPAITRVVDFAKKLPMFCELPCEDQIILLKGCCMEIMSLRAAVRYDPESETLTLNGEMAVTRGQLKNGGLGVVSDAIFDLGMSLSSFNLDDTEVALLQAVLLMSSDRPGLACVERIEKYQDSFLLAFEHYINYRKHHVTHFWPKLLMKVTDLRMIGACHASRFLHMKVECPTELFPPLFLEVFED
Vitamin D3 receptor (Homo sapiens), sequence (P11473 whole entry, looked up): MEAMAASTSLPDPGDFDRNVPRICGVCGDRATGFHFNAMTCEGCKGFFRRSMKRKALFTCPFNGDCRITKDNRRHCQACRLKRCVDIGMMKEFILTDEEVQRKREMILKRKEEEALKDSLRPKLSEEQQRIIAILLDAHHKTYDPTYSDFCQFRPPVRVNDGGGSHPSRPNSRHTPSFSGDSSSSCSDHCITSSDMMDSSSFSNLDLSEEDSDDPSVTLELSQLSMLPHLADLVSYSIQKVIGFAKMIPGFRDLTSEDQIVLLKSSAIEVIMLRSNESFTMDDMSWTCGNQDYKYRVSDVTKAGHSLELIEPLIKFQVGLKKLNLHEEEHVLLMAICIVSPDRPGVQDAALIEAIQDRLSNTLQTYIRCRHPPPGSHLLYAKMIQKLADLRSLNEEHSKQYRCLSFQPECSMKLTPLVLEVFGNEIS
Phospholipid hydroperoxide glutathione peroxidase GPX4 (Homo sapiens), sequence (P36969 whole entry, looked up): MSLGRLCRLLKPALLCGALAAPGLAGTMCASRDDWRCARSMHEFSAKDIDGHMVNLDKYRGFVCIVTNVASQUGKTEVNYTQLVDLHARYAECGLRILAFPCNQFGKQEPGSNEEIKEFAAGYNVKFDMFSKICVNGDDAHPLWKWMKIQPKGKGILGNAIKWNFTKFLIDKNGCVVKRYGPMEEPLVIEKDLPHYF
Retinoic acid receptor RXR-alpha (Homo sapiens), sequence (P19793 whole entry, looked up): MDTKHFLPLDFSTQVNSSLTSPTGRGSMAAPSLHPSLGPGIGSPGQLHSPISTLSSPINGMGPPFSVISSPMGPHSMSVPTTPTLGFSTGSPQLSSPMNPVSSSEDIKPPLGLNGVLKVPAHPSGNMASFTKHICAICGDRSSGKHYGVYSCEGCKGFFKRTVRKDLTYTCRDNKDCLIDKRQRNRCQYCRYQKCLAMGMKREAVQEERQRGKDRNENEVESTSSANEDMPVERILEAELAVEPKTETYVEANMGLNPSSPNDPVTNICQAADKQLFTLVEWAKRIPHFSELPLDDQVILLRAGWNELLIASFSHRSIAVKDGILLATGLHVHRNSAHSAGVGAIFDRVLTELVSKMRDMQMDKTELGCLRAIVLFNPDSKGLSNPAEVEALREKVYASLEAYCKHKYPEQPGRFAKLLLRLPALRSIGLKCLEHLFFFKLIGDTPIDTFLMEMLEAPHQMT
Nuclear receptor subfamily 1 group I member 2 (Rattus norvegicus), sequence (Q9R1A7 whole entry, looked up): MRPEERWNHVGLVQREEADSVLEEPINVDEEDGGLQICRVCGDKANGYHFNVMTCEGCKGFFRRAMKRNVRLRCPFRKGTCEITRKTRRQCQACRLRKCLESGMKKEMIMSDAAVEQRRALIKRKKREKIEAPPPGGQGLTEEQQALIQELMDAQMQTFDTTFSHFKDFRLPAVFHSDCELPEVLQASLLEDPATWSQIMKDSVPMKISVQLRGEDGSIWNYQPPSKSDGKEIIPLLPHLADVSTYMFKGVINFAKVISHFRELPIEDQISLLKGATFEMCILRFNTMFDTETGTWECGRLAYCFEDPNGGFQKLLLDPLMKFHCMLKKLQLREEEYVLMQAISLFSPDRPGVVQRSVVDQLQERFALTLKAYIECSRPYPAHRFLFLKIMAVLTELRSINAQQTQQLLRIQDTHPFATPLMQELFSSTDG
Peroxisome proliferator-activated receptor delta (Homo sapiens), sequence (Q03181 whole entry, looked up): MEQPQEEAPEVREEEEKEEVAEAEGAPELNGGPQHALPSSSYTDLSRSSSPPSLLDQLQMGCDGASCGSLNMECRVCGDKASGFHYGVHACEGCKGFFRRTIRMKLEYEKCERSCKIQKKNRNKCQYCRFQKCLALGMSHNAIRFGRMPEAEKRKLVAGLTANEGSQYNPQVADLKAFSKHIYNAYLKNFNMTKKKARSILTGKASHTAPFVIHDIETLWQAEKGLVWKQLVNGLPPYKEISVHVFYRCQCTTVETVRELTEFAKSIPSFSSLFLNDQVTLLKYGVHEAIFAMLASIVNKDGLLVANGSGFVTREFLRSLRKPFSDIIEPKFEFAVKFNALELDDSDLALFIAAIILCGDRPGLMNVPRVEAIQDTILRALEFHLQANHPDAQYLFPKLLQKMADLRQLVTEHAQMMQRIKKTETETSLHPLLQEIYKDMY
Peroxisome proliferator-activated receptor alpha (Homo sapiens), sequence (Q07869 whole entry, looked up): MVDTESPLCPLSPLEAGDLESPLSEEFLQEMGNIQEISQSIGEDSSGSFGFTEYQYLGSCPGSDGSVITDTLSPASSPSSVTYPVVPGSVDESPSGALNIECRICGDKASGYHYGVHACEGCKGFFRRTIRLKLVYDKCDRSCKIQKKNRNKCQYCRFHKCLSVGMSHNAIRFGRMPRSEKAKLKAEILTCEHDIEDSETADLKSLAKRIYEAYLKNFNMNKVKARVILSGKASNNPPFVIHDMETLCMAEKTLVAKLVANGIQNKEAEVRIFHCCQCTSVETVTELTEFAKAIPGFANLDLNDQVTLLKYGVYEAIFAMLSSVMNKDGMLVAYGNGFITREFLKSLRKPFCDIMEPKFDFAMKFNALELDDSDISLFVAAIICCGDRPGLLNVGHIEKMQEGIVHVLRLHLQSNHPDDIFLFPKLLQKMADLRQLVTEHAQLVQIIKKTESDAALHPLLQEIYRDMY

C[Si](C)(C)O[Si](C)(C)O[Si](C)(C)C
-9.81%: max response [7]
-9.58%: max response [5]
25.8%: max response [1]
inactive: Potency [2] | outcome [3] | outcome [4] | outcome [6] | max response [8] -6.04% | activity change % (negative = inhibition) [9] -8.82% | activation [10] -8.05% | activation [11] -3.32% | activation [12] -0.707% | max response [13] 0.325% | Potency [14] | max response [15] 4.82% | max response [16] -3.28% | Potency [17] | Potency [18] | Potency [19] | Potency [20] | max response [21] 0.588% | outcome [22]

O=C(O)CCCN1CCC(O[C@@H](c2ccc(Cl)cc2)c2ccccn2)CC1
inactive: Potency [18] | Potency [19] | Potency [20]
